# From publication PMC8769072, “Proteome‐scale mapping of binding sites in the unstructured regions of the human proteome” (Molecular Systems Biology, 2022)
# Chain of ZMYND11 480-602, Q15326 (Q15326 480-602): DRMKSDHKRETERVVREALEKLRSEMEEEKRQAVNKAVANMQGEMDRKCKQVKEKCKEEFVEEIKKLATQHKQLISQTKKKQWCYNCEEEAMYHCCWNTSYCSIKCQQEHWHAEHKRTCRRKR
# Chain of YES1 90-152, P07947 (P07947 90-152): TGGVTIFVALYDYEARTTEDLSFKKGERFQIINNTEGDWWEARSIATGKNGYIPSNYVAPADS
Binder,"selected by phage display (ZMYND11 480-602, Q15326)","selected by phage display (YES1 90-152, P07947)"
"SAISEVTQPPSYEDAV [MYOCD, Q8IZQ8]",confidence 3 (active),–
"HSTGEQPPQLSLATRV [LPIN1, Q14693]",confidence 3 (active),–
"NLEVKSLRALPATPAL [PDE4DIP, Q5VU43]",–,confidence 2 (active)
"FERENEGMPSLIAESN [ARID4A, P29374]",confidence 2 (active),–
"GMLEMPDLRDGSNVIV [DSG1, Q02413]",confidence 3 (active),–
"QLLMPTLESETEAAVP [PPRC1, Q5VV67]",confidence 4 (active),–
"MPELERSQYPMEWGKT [SGMS1, Q86VZ5]",confidence 2 (active),–
"SPPTLAPATASPPTTA [MLXIPL, Q9NP71]",confidence 2 (active),–
"DSINPPALVHVHMQGQ [ZSCAN4, Q8NAM6]",confidence 3 (active),–
"MPQLDAAGDRLELRSE [C2orf81, A6NN90]",confidence 2 (active),–
"EPEYPREPPRLEPQPY [UBN2, Q6ZU65]",confidence 2 (active),–
"MPVLESSSWPASKGLG [NSD1, Q96L73]",confidence 3 (active),–
"EGIPVLEAQNGKLEVV [ATAD2B, Q9ULI0]",confidence 2 (active),–
"EEETKEMPKLQAELAD [ZBTB38, Q8NAP3]",confidence 4 (active),–
SELKTMPNLQPISALP,confidence 4 (active),–
"QGSGPGEVLPPLLQLE [AATK, Q6ZMQ8]",confidence 2 (active),–
"QMPRLVAEESNRGSTT [MORC4, Q8TE76]",confidence 3 (active),–
"ELEMPVLKSSLALGLE [PPP1R35, Q8TAP8]",confidence 4 (active),–
"ENPPSYYSIFNYGRTP [TMEM171, Q8WVE6]",confidence 3 (active),–
"NESENSRSMPKLEIFE [ZNF165, P49910]",confidence 3 (active),–

Binder,"selected by phage display (ZMYND11 480-602, Q15326)","selected by phage display (YES1 90-152, P07947)"
"LISDLDEGPPVLTPVE [ZHX1, Q9UKY1]",confidence 4 (active),–
"PPMPQLTPQIPLTGFV [ABI1, Q8IZP0]",confidence 2 (active),–
"QQTPPKLTAYLPAMSE [PDPK1, O15530]",confidence 2 (active),–
"MVVSMPNLQDIAMPEL [DENND3, A2RUS2]",confidence 3 (active),–
"QFHPTPPPLQHYTLED [CBFA2T2, O43439]",confidence 2 (active),–
"MPNLARMPSTTAISSN [SLAIN1, Q8ND83]",confidence 2 (active),–
TPPVQGLEPPVLEAME [I3L1I5],confidence 4 (active),–
"IQSIPLPPTTHTRLPA [TSHZ1, Q6ZSZ6]",–,confidence 2 (active)
"EQALPPHLEPAWPQGL [HOMEZ, Q8IX15]",confidence 4 (active),–
"SLQNPPVLIAQPDHSY [SEC16A, O15027]",confidence 2 (active),–
"SMHRDGPPLLENAHSS [SOS1, Q07889]",confidence 2 (active),–
"EVEASMPQLWAGDSEG [ZNF484, Q5JVG2]",confidence 2 (active),–
"VPVLEPQLPGSVFDPI [BRD4, O60885]",confidence 2 (active),–
DSRDQMPVLEKAIDLP,confidence 2 (active),–
"NQEQPTTLSMPLLMVS [ENO4, A6NNW6]",confidence 2 (active),–
"VDFDPSTPPKLMPFSN [LZTS1, Q9Y250]",confidence 2 (active),–
"DMPELFPSKTAHVTDQ [ETAA1, Q9NY74]",confidence 2 (active),–
"GMPALESVTIGDDIWD [TDRD5, Q8NAT2]",confidence 2 (active),–
"AVFPDDMPTLSALPWE [KMT2A, Q03164]",confidence 3 (active),–
